Reference: PubChem BioAssay (NCI)
The panel holds about 79,000 compounds, 15% with a hit somewhere; the sample as a whole holds those more often. Calls of active or inactive are those of the source. Cut-off read from the data, not from the text of the source: active = growth inhibition above about 70%; inactive = the rest.

Columns and labels:
[1] = NCI Yeast Anticancer Drug Screen. Data for the rad52 strain (AID 147);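 note: 0% = growth of vehicle-treated control cultures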; settings: S. cerevisiae rad52 mutant growth inhibition, stronger effect = higher value
Summary of the method: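 Measured: yeast growth inhibition. System: strain with a defined DNA damage repair alteration. Reference: vehicle-treated control cultures.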

[2] = NCI Yeast Anticancer Drug Screen. Data for the wt1 strain (AID 149);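 note: 0% = growth of vehicle-treated wt1 cultures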; settings: S. cerevisiae wt1 strain (SPY 50644) growth inhibition, stronger effect = higher value
Summary of the method: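 Each compound is tested on wt1 yeast and the loss of growth versus vehicle gives the inhibition value.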

[3] = NCI Yeast Anticancer Drug Screen. Data for the rad50EPP+ strain (AID 151);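 note: 0% = growth of vehicle-treated control cultures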; settings: S. cerevisiae rad50 mutant strain, stronger effect = higher value
Summary of the method: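 One strain with a rad50 alteration (rad50EPP+) was compound-treated, its growth then compared to that of vehicle controls.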

[4] = NCI Yeast Anticancer Drug Screen. Data for the rad50 strain (AID 155);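 note: 0% = growth of vehicle-only cultures of the same strain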; settings: S. cerevisiae rad50 strain growth inhibition, stronger effect = higher value
Summary of the method: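 Vehicle-treated cultures provide the reference for the growth inhibition reported for compound-exposed, repair-deficient yeast.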

[5] = NCI Yeast Anticancer Drug Screen. Data for the mec2-1 strain (AID 157); settings: S. cerevisiae mec2-1 strain, stronger effect = higher value
Summary of the method: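 Test agents were screened against the mec2-1 yeast strain, with defined DNA repair or cell cycle alteration. Growth was scored as inhibition against vehicle-only controls.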

[6] = NCI Yeast Anticancer Drug Screen. Data for the rad14 strain (AID 159);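 note: 0% = growth of vehicle-treated control cultures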; settings: S. cerevisiae rad14 strain growth inhibition, stronger effect = higher value
Summary of the method: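 Inhibition of growth is reported for a repair-deficient yeast mutant following compound treatment, calculated relative to cultures that received vehicle.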

[7] = NCI Yeast Anticancer Drug Screen. Data for the sgs1 mgt1 strain (AID 161);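 note: 0% = growth of cultures given vehicle only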; settings: S. cerevisiae sgs1 mgt1 strain, stronger effect = higher value
Summary of the method: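 Mutant yeast exposed to compound; growth scored against vehicle-only wells.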

[8] = NCI Yeast Anticancer Drug Screen. Data for the CLN2oe strain (AID 163);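 note: 0% = growth of vehicle-only control cultures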; settings: S. cerevisiae CLN2oe strain, stronger effect = higher value
Summary of the method: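 Here, growth inhibition in a cell-cycle-altered yeast strain after compound exposure was quantified against vehicle control growth.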

[9] = NCI Yeast Anticancer Drug Screen. Data for the cln2 rad14 strain (AID 165);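 note: 0% = growth equal to vehicle treated cultures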; settings: S. cerevisiae cln2 rad14 strain, stronger effect = higher value
Summary of the method: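 Growth of compound-exposed yeast (cln2 rad14 genotype) measured and expressed as inhibition relative to vehicle.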

[10] = NCI Yeast Anticancer Drug Screen. Data for the bub3 strain (AID 167); settings: S. cerevisiae bub3 mutant strain, stronger effect = higher value
Summary of the method: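 Mutant yeast screening strain plus compound; vehicle-treated cultures serve as the 0% inhibition reference.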

[11] = NCI Yeast Anticancer Drug Screen. Data for the wt2 strain (AID 169); settings: S. cerevisiae wt2 strain growth inhibition, stronger effect = higher value
Summary of the method: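 Genetically defined yeast strains from a DNA-repair/cell-cycle panel were used. Compound-exposed yeast growth was measured, and the inhibition was calculated relative to vehicle treatment.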

[12] = NCI Yeast Anticancer Drug Screen. Data for the mlh1 strain (AID 171);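 note: 0% = growth of vehicle-treated control cultures of the same strain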; settings: S. cerevisiae mlh1 strain growth inhibition, stronger effect = higher value
Summary of the method: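 Here the genetically defined yeast mutant is grown with each compound, and the extent to which its growth falls below that of vehicle-exposed cells is reported.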

[13] = NCI Yeast Anticancer Drug Screen. Data for the sgs1 strain (AID 173);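 note: 0% = growth of vehicle-only control cultures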; settings: S. cerevisiae sgs1 mutant, stronger effect = higher value
Summary of the method: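 Relative growth inhibition, referenced to vehicle, was determined in a yeast strain with a defined alteration affecting DNA damage repair or cell cycle control after compound exposure.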

[14] = NCI Yeast Anticancer Drug Screen. Data for the rad18 strain (AID 177); settings: S. cerevisiae rad18 mutant growth inhibition, stronger effect = higher value
Summary of the method: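 Screen uses a yeast strain with a defined lesion in DNA damage repair; compound effect is read as loss of growth compared to untreated vehicle cultures.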

[15] = NCI Yeast Anticancer Drug Screen. Data for the mlh1 rad18 strain (AID 175); settings: S. cerevisiae mlh1 rad18 strain growth inhibition, stronger effect = higher value
Summary of the method: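 In this whole-cell yeast screen, a strain with altered DNA damage repair is challenged with compound, and its growth is measured against matched vehicle-treated controls.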

[16] = at 5.0 µM (retest, dose inferred, filed as 0.5)
[17] = at 50.0 µM (retest, dose inferred, filed as 5.0)

Measured: growth inhibition

O=S1(=O)c2ccccc2N=C(c2ccccc2Cl)CC1c1ccc(F)cc1 (stereo not drawn)
inactive: [1]; at 1.2 µM 21% | [1]; at 3.7 µM 24% | [1]; at 11.0 µM 28% | [1]; at 33.0 µM 35% | [1]; at 100.0 µM 34% | [2]; at 1.2 µM 0% | [2]; at 3.7 µM -4% | [2]; at 11.0 µM 25% | [2]; at 33.0 µM 36% | [2]; at 100.0 µM 8% | [3]; at 1.2 µM -23% | [3]; at 3.7 µM -22% | [3]; at 11.0 µM 0% | [3]; at 33.0 µM 15% | [3]; at 100.0 µM 24% | [4]; at 1.2 µM -39% | [4]; at 3.7 µM -34% | [4]; [16] -7% | [4]; at 11.0 µM -18% | [4]; at 33.0 µM 17% | [4]; [17] 29% | [4]; at 50.0 µM 18.3% | [4]; at 100.0 µM 13% | [5]; at 1.2 µM -52% | [5]; at 3.7 µM -27% | [5]; [16] -22% | [5]; at 11.0 µM -29% | [5]; at 33.0 µM 0% | [5]; [17] -10% | [5]; at 50.0 µM -10.2% | [5]; at 100.0 µM -27% | [6]; at 1.2 µM -32% | [6]; at 3.7 µM -47% | [6]; at 11.0 µM -25% | [6]; at 33.0 µM -3% | [6]; at 100.0 µM -6% | [7]; [16] -5% | [7]; [17] -8% | [7]; at 50.0 µM 61% | [8]; at 1.2 µM -9% | [8]; at 3.7 µM -8% | [8]; at 11.0 µM -10% | [8]; at 33.0 µM -1% | [8]; at 100.0 µM -13% | [9]; [16] 17% | [9]; [17] 16% | [9]; at 50.0 µM 31.5% | [10]; at 1.2 µM -4% | [10]; at 3.7 µM -16% | [10]; [16] -20% | [10]; at 11.0 µM -5% | [10]; at 33.0 µM -2% | [10]; [17] 56% | [10]; at 50.0 µM 3.25% | [10]; at 100.0 µM 13% | [11]; at 1.2 µM -6% | [11]; at 3.7 µM -8% | [11]; at 11.0 µM -20% | [11]; at 33.0 µM 7% | [11]; at 100.0 µM 25% | [12]; at 1.2 µM -17% | [12]; at 3.7 µM -10% | [12]; at 11.0 µM -8% | [12]; at 33.0 µM 13% | [12]; at 100.0 µM 7% | [13]; at 1.2 µM -7% | [13]; at 3.7 µM 8% | [13]; at 11.0 µM -15% | [13]; at 33.0 µM 17% | [13]; at 100.0 µM 33% | [14]; at 1.2 µM -3% | [14]; at 3.7 µM 2% | [14]; at 11.0 µM 18% | [14]; at 33.0 µM 36% | [14]; at 100.0 µM 22%

CN(N=O)c1ccc(/C=C/c2ccnc3ccccc23)cc1
active: [1]; at 33.0 µM 85% | [1]; at 100.0 µM 96% | [3]; at 33.0 µM 90% | [3]; at 100.0 µM 98% | [4]; at 33.0 µM 89% | [4]; [17] 87% | [4]; at 50.0 µM 95.8% | [4]; at 100.0 µM 95% | [5]; at 100.0 µM 90% | [6]; at 100.0 µM 71% | [11]; at 100.0 µM 81% | [12]; at 100.0 µM 86% | [13]; at 100.0 µM 90% | [15]; at 50.0 µM 78.6% | [14]; at 100.0 µM 91%
inactive: [1]; at 1.2 µM 2% | [1]; at 3.7 µM 9% | [1]; at 11.0 µM 35% | [2]; at 1.2 µM 0% | [2]; at 3.7 µM 2% | [2]; at 11.0 µM 8% | [2]; at 33.0 µM 20% | [2]; at 100.0 µM 57% | [3]; at 1.2 µM 7% | [3]; at 3.7 µM 26% | [3]; at 11.0 µM 68% | [4]; at 1.2 µM 5% | [4]; at 3.7 µM 14% | [4]; [16] 23% | [4]; at 11.0 µM 42% | [5]; at 1.2 µM 3% | [5]; at 3.7 µM 5% | [5]; [16] 7% | [5]; at 11.0 µM 13% | [5]; at 33.0 µM 34% | [5]; [17] 32% | [5]; at 50.0 µM 42.5% | [6]; at 1.2 µM 3% | [6]; at 3.7 µM 3% | [6]; at 11.0 µM 10% | [6]; at 33.0 µM 24% | [7]; [16] 8% | [7]; [17] 43% | [7]; at 50.0 µM 47.3% | [8]; at 1.2 µM 3% | [8]; at 3.7 µM -4% | [8]; at 11.0 µM 5% | [8]; at 33.0 µM 15% | [8]; at 100.0 µM 56% | [9]; [16] -10% | [9]; [17] 12% | [9]; at 50.0 µM 19.6% | [10]; at 1.2 µM -3% | [10]; at 3.7 µM 3% | [10]; [16] 4% | [10]; at 11.0 µM 16% | [10]; at 33.0 µM 32% | [10]; [17] 25% | [10]; at 50.0 µM 37% | [10]; at 100.0 µM 68% | [11]; at 1.2 µM -4% | [11]; at 3.7 µM 1% | [11]; at 11.0 µM 7% | [11]; at 33.0 µM 28% | [12]; at 1.2 µM 3% | [12]; at 3.7 µM 5% | [12]; at 11.0 µM 13% | [12]; at 33.0 µM 31% | [13]; at 1.2 µM -2% | [13]; at 3.7 µM 3% | [13]; at 11.0 µM 10% | [13]; at 33.0 µM 55% | [15]; [16] 3% | [15]; [17] 68% | [14]; at 1.2 µM 0% | [14]; at 3.7 µM 2% | [14]; at 11.0 µM 16% | [14]; at 33.0 µM 55%

Nc1ccc(CCl)cc1Cc1c(O)ccc2ccccc12
inactive: [1]; at 1.2 µM 0% | [1]; at 3.7 µM 3% | [1]; at 11.0 µM 9% | [1]; at 33.0 µM 19% | [1]; at 100.0 µM 36% | [2]; at 1.2 µM -1% | [2]; at 3.7 µM 6% | [2]; at 11.0 µM 12% | [2]; at 33.0 µM 19% | [2]; at 100.0 µM 30% | [3]; at 1.2 µM 8% | [3]; at 3.7 µM 15% | [3]; at 11.0 µM 40% | [3]; at 33.0 µM 61% | [4]; at 1.2 µM 1% | [4]; at 3.7 µM 4% | [4]; [16] 6% | [4]; at 11.0 µM 8% | [4]; at 33.0 µM 13% | [4]; [17] 41% | [4]; at 50.0 µM 51.4% | [4]; at 100.0 µM 27% | [5]; at 1.2 µM 1% | [5]; at 3.7 µM 0% | [5]; [16] -6% | [5]; at 11.0 µM 6% | [5]; at 33.0 µM 13% | [5]; at 50.0 µM 37.2%
active: [3]; at 100.0 µM 74% | [5]; [17] 84%
